Laboratory results taken from PubChem BioAssay AID361 (National Center for Advancing Translational Sciences (NCATS), 2006).
Out of some 51,000 compounds screened, about 600 (1.2%) were called active. Another 2% or so got no clear call; they are omitted. Shown is part of a subset that was picked to be rich in actives. A number with no mark means an inactive call. No stated cut-off is given here; in the data, active means potency below about 11 µM; inconclusive means mostly about 12 µM to 25 µM; inactive means weaker than that;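 the screen sought inhibitors and activators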.

System: pyruvate kinase (Bacillus stearothermophilus)
Experiment: Pyruvate Kinase
Details: purified pyruvate kinase, luminescence ATP production; ribose 5-phosphate activator present at AC10
Method: Pyruvate kinase (partially purified from Bacillus stearothermophilus) was assayed for its ability to generate ATP from ADP using phosphoenolpyruvate (PEP) as a substrate. ATP generation was detected in a coupled reaction by luciferase-mediated luminescence, an ATP-dependent process. Pyruvate kinase substrates, PEP and ADP, were present in the assay at Km and […]-fold below Km respectively. The enzyme was assayed at an intermediate level of activity to screen for inhibitors and activators. In addition, ribose 5 phosphate, a positive modulator of pyruvate kinase, was included in the assay at AC10 in order to identify possible potentiators.
NCGC Assay Protocol Summary:
Three uL of substrate mix (final concentration, 50 mM imidazole pH 7.2, 50 mM KCl, 7 mM MgCl2, 2 mM PEP, 0.1 mM ADP, 0.7 nM ribose 5 phosphate, 0.01% Tween 20, 0.05% BSA) was dispensed into 1536 well plates. 23 nL of compound were delivered by a pin tool and 1 uL of enzyme mix (final concentration, 10 nM pyruvate kinase, 50 mM imidazole pH 7.2, 0.05% BSA) was added. After centrifugation at 1000 rpm for less than a minute, plates were incubated at room temperature for 2 hours. Three uL of detection and kinase stop mix (PKLight, Cambrex) was added, the plates centrifuged, and luminescence read by a ViewLux (Perkin Elmer) at 5 second exposure/plate. Data were normalized to the controls for AC100 stimulation (5 uM ribose 5 phosphate) and to AC100 inhibition (110 uM luteolin).
Potency means the concentration at half of the fitted maximal effect.

| Compound | Potency |
| --- | --- |
| CCC12CN3CC(CC)(CN(C1)C31C(=O)N(C)c3ccc(C)cc31)C2=O (configuration not stated) | > 57 µM |
| Cc1noc(C)c1C(=O)OCC(=O)/C=C1\N(C)c2ccccc2C1(C)C | > 57 µM |
| Cc1cc(C)c(C#N)c(SCc2ccccc2C(=O)O)n1 | > 57 µM |
| O=C(Nn1cc(C(=O)N2CCN(c3ccccc3F)CC2)c2ccccc2c1=O)c1cnccn1 | > 57 µM |
| CN(C(=O)CSc1nnnn1-c1ccccc1)C1CCCCC1 | > 57 µM |
| Cc1cc(C)nc(N2CCN(c3ncnc4c3oc3ccccc34)CC2)n1 | > 57 µM |
| O=C(C1CCCO1)N1CCC(c2nc3ccccc3[nH]2)CC1 (configuration not stated) | > 57 µM |
| O=C(O)CSCc1nc2ccccc2s1 | > 57 µM |
| CCn1c(SCC(=O)Nc2nc3ccc(OC)cc3s2)nnc1-c1ccoc1C | > 57 µM |
| CCOC(=O)C1CCN(C(=O)c2oc3ccc(S(=O)(=O)N4CCCCCC4)cc3c2C)CC1 | > 57 µM |
| O=C(O)c1ccc(NC(=O)c2cccs2)cc1 | > 57 µM |
| COc1ccc(-c2cc3ccc(OCc4nn[nH]n4)cc3oc2=O)cc1 | 5.08 µM (active) |
| COc1cc(OC)cc(C(=O)Nc2ncc3c(n2)CC(C)(C)CC3=O)c1 | > 57 µM |
| COc1cccc(N(CC(=O)NC2CCCC2)C(=O)Cn2nnc(-c3ccc(C)cc3)n2)c1 | > 57 µM |
| CCCCC(CC)C(=O)Nc1ccc(Cl)cn1 (configuration not stated) | > 57 µM |
| CCC(CC)C(=O)Nc1cc(C(=O)OC)cc(C(=O)OC)c1 | > 57 µM |
| Fc1ccc(-c2nnc3sc(-c4ccc5c(c4)OCO5)nn23)cc1 | > 57 µM |
| CCC(C)NC(=O)N[C@@H](CCSC)C(=O)O (some centres not stated) | > 57 µM |
| O=C(CN1C(=O)COc2ccccc21)NCCN1CCc2ccccc2C1 | > 57 µM |

| Compound | Potency |
| --- | --- |
| CCc1nnc(NC(=O)c2nc3nccc(C)n3n2)s1 | > 57 µM |
| Cc1noc(NS(=O)(=O)c2ccc(NC(=O)C34CCC(CC3)C4)cc2)c1C | > 57 µM |
| O=C(c1cccs1)N1CCC(c2nc3ccccc3s2)CC1 | > 57 µM |
| CCc1ccccc1NC(=O)CSc1nnc([C@@H](NC(=O)OC(C)(C)C)C(C)CC)o1 (some centres not stated) | > 57 µM |
| O=C(NCc1cn2ccsc2n1)Nc1ccc(Cl)cc1 | > 57 µM |
| COc1ccc(-c2cc3n(n2)CCc2nc4ccccc4n2-3)cc1 | 1.66 µM (active) |
| CCCOc1ccc(CN(CCO)CCO)cc1C(=O)OC | > 57 µM |
| O=C(NCc1ccccn1)c1cc2ccccc2oc1=O | > 57 µM |
| Cn1c(=O)c(=O)n(C)c2cc(S(=O)(=O)NCCc3ccccc3)ccc21 | > 57 µM |
| CCOC(=O)c1cc2c(n(-c3ccc(C)cc3)c1=O)CCCC2=O | > 57 µM |
| CC1Cn2c(nnc2-c2cccs2)S1 (configuration not stated) | > 57 µM |
| O=C(NCc1ccccc1)C1C(=O)N(Cc2ccccc2)C(=O)C1C1(O)CCCC1 (configuration not stated) | > 25.6 µM |
| COc1ccc2nc(NC(=O)c3ccc(Br)s3)sc2c1 | > 11.4 µM |
| O=C(c1ccccc1)N1CCN(C(=O)N2CCCCC2)CC1 | > 57 µM |
| COc1ccc2[nH]c(=O)c(-c3noc(-c4ccc(F)cc4)n3)cc2c1 | > 57 µM |
| Cc1ccc2nc(-c3ccc(SCC(=O)Nc4cc(C)on4)nc3)[nH]c2c1 | 2.74 µM (active) |
| Cn1c(/C(C#N)=C2/CCCCCN2)nc2ccccc21 | > 57 µM |
| Cc1cc(Cl)c(S(=O)(=O)NCc2cccnc2)cc1OCC(N)=O | > 57 µM |
